Wee1 degr inh = inhibitors of human Wee1 degradation | P30291 | reporter increase, % at 5 µM | HeLa Luc-Wee1K328M stability, luciferase luminescence; 100% = proteasome inhibitor MG132 effect | actives 1.2% (n = 220,000);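 active = activation above the mean of all tested compounds plus 3 SD, set per screening run, cut at about 8.8% in these data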;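 note: cells exposed to compound for 20 h before luminescence read; 0% = DMSO alone and 100% = MG132 at 30 µM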
HMGR II inh = E. faecalis class II HMG-CoA reductase inhibition | inhibition, % at 10 µM | purified E. faecalis HMGR, NADPH absorbance 340 nm kinetic | AID 1066 | actives 0.41% (n = 190,000);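 active = inhibition above a set limit, the median over all tested compounds plus 3 SD, cut at about 9.5% in these data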;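 note: enzyme runs in reverse so mevalonate oxidation gives rising NADPH absorbance; 0% = complete reaction with DMSO and 100% = background rate lacking mevalonate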
Arbovirus anti = antivirals against arbovirus infection | arbovirus infection cell-based antiviral screen | inhibition, % at 10 µM | actives 0.37% (n = 200,000); in the data active = inhibition above about 30%
PKD1 inh = blocks activity of human protein kinase D1 | actives 0.056% (n = 200,000) | PKD1 kinase fluorescence polarization assay | inhibition, % (no concentration beside the values) | AID 797; in the data active = inhibition above about 50%
Target sequence (Q15139 whole entry, looked up): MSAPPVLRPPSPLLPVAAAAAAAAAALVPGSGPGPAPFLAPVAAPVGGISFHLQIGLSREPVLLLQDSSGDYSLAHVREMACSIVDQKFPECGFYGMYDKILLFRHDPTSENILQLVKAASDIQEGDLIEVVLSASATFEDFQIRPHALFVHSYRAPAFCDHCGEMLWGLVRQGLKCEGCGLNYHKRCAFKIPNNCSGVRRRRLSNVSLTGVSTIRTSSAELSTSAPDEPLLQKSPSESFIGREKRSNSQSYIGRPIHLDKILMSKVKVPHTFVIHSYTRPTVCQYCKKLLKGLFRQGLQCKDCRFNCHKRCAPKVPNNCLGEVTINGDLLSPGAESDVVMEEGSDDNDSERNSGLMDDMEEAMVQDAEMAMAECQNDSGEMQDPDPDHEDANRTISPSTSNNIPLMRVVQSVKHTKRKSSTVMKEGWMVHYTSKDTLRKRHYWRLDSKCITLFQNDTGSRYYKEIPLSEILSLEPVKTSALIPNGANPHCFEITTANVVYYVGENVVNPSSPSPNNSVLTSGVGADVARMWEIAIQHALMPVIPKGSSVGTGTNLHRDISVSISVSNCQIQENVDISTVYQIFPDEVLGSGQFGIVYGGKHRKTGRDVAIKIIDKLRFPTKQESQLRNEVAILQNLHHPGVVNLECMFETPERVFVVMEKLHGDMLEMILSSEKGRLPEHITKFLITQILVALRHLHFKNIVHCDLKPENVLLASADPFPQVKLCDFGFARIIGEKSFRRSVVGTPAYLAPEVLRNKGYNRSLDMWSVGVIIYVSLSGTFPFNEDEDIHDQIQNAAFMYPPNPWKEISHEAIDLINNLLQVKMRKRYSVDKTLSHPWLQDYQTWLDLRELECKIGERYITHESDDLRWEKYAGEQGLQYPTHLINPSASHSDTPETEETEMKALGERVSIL
Hsp70 act = switches on Hsp70 transcription | HeLa Hsp70 promoter luciferase reporter, luminescence; scaled: vehicle 0, proteasome-inhibitor control 100% | activation, % at 10 µM | actives 0.04% (n = 200,000);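 active = activation above the mean across all tested compounds plus 3 SD, cutoff set per campaign, cut at about 5.5% in these data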;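 note: 100% = MG132 at 30 µM as the positive control and 0% = DMSO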
* = called active by the depositor. Sampled rows, rich in hits. Any-hit rate of the full collection: about 2%.

`Cc1nnc(SCC(C)C)[nH]c1=O` gave Wee1 degr inh 9.4*, HMGR II inh -5, Arbovirus anti 5, PKD1 inh 10 and Hsp70 act 0.
`Cc1cccc(C(=O)NNC(=O)c2ccco2)c1` gave Wee1 degr inh -4, HMGR II inh 1, Arbovirus anti 4, PKD1 inh 13 and Hsp70 act 0.
Screening Cc1cc2nc(=O)c(/C=C3\C=Nc4ccccc43)c(N)n2o1 returned Wee1 degr inh 6.
CC(=O)C1=C(O)C(=O)N(c2nccs2)C1c1ccc(Br)cc1 (configuration not stated) was read as Wee1 degr inh 9.1*, HMGR II inh -1, Arbovirus anti -6, PKD1 inh -11 and Hsp70 act 0.
O=C(O)c1ccc(NC(=S)NC2CCCCC2)cc1 was read as Wee1 degr inh 9.6*, HMGR II inh 2, Arbovirus anti -7, PKD1 inh 4 and Hsp70 act 0.
`CCn1cc(CN2N=C(C)CC2c2ccccc2)c(C)n1` (configuration not stated) gave Wee1 degr inh 1, HMGR II inh -1, Arbovirus anti 3, PKD1 inh 2 and Hsp70 act 0.
For Cn1c(C(=O)Nc2ccccc2)cc2sccc21 the results were Wee1 degr inh 6, HMGR II inh 2, Arbovirus anti -4, PKD1 inh -8 and Hsp70 act 0.
For Cc1cc(C)c(NC(=O)CN2C(=O)NC(CCc3ccccc3)C2=O)c(C)c1 (configuration not stated) the results were Wee1 degr inh 11*, HMGR II inh 2, Arbovirus anti 7, PKD1 inh 0 and Hsp70 act 0.
Screening Cc1ccc(C(=O)COC(=O)c2cnccn2)cc1 returned Wee1 degr inh 0, HMGR II inh -1, Arbovirus anti 5, PKD1 inh -6 and Hsp70 act 0.
`O=C(Nc1ccccc1Cl)Oc1ccc(Cl)cc1Cl` gave Wee1 degr inh -1.
For Cc1ccc(NC(=O)COC(=O)Cc2csc(-c3ccc(Cl)cc3)n2)cc1C the results were Wee1 degr inh 15*, HMGR II inh -4, Arbovirus anti 1, PKD1 inh -6 and Hsp70 act 0.
For COCCn1c(C)cc(C(=O)CSc2cc(C)c3ccccc3n2)c1C the results were Wee1 degr inh 0, HMGR II inh -8, Arbovirus anti 31*, PKD1 inh -6 and Hsp70 act 0.
Screening CCOc1ccc(NC(=S)Nc2ccc(OCC)cc2)cc1 returned Wee1 degr inh 3, HMGR II inh -3, Arbovirus anti 0, PKD1 inh -5 and Hsp70 act 0.
Screening CC(C)CNC(=O)CSc1ccc(Cl)cc1 returned Wee1 degr inh -2, HMGR II inh 37*, Arbovirus anti -2, PKD1 inh -9 and Hsp70 act 0.
CCC(C)[C@H](NC(=O)NCC1CCCO1)C(=O)OC (some centres not stated) was read as Wee1 degr inh -2, HMGR II inh -1, Arbovirus anti 1, PKD1 inh -18 and Hsp70 act 0.
For Cc1cc(/C=C(\C#N)c2nnc(N3CCOCC3)n2-c2ccccc2)c(C)n1-c1ccccc1 the results were Wee1 degr inh 10*, HMGR II inh -2, Arbovirus anti -20, PKD1 inh -7 and Hsp70 act 0.
`Cc1ccc(OCC(=O)N2CCN(C(=O)c3ccco3)CC2)cc1` gave Wee1 degr inh 0, HMGR II inh 2, Arbovirus anti 4, PKD1 inh -7 and Hsp70 act 0.
COC(=O)c1cc(C(=O)OC)cc(-n2c(C)cc(C(=O)COC(=O)CNS(=O)(=O)c3ccc(C)cc3)c2C)c1 was read as Wee1 degr inh 0, HMGR II inh -6, Arbovirus anti 3, PKD1 inh 1 and Hsp70 act 0.
`COc1ccc(NC(=O)C/C(C)=N/NC(=O)C(=O)NC(C)C)c(OC)c1` gave Wee1 degr inh 9.7*, HMGR II inh 2, Arbovirus anti 14, PKD1 inh -7 and Hsp70 act 0.
Cc1nc(N2CCOCC2)nc(Oc2ccccc2)c1[N+](=O)[O-] was read as Wee1 degr inh 9.2*.
Cc1ccc(C(=O)COC(=O)c2ccc(O)cc2)cc1 was read as Wee1 degr inh 10*, HMGR II inh -7, Arbovirus anti 1, PKD1 inh -1 and Hsp70 act 3.
`Cc1ccc(O)c(NC(=O)CCC2CCCCC2)c1` gave Wee1 degr inh 9.1*, HMGR II inh -5, Arbovirus anti 8, PKD1 inh -4 and Hsp70 act 1.
COc1ccc(NC(=O)C(NC(C)=O)C(=O)NCc2ccccc2OC)cc1 (configuration not stated) was read as Wee1 degr inh 1, HMGR II inh -4, Arbovirus anti 4, PKD1 inh 2 and Hsp70 act 0.
`CCOc1ccc2nnnn2n1` gave Wee1 degr inh -3, HMGR II inh -1, Arbovirus anti 3, PKD1 inh -5 and Hsp70 act 0.
`Cc1nc(SCC(=O)Nc2cc(Cl)ccc2[N+](=O)[O-])nc(C)c1C` gave Wee1 degr inh -3, HMGR II inh 2, Arbovirus anti -3, PKD1 inh 1 and Hsp70 act 0.
`COc1ccc(NC(=O)C/C(C)=N/NC(=O)C(=O)Nc2cccc(Cl)c2C)c(OC)c1` gave Wee1 degr inh 2, HMGR II inh -3, Arbovirus anti -15, PKD1 inh -7 and Hsp70 act 0.
`COc1ccc(C2=NO[C@@H]3[C@@H]4C[C@@H]([C@H]5C(=O)N(C)C(=O)[C@@H]45)[C@H]23)cc1` gave Wee1 degr inh 2, HMGR II inh -6, Arbovirus anti 2, PKD1 inh -4 and Hsp70 act 0.
Screening COCCN(C(=O)CNC(=O)c1cccs1)C(C(=O)NC1CCCC1)c1cccs1 (configuration not stated) returned Wee1 degr inh 9.8*, HMGR II inh 4, Arbovirus anti 0, PKD1 inh -19 and Hsp70 act 0.
`O=C1c2ccccc2C(=O)C1c1ccnc2ccccc12` gave Wee1 degr inh 11*, HMGR II inh -5, Arbovirus anti -14, PKD1 inh -5 and Hsp70 act 1.
Cc1ccccc1N=Nc1c(C)[nH]n(-c2ccccc2)c1=O was read as Wee1 degr inh 0, HMGR II inh -6, Arbovirus anti 0, PKD1 inh -2 and Hsp70 act 0.
Screening O=C(NC1CCCCCC1)C(=S)NC1CCCCC1 returned Wee1 degr inh 5, HMGR II inh -8, Arbovirus anti 0, PKD1 inh 10 and Hsp70 act 0.
